Measured values published in PubChem BioAssay AID1159580 (chemical genetic matrix, 2015).
Hit rate of the full screen: of about 5,500 compounds, about 2,000 (36%) were called active. Inconclusive results (about 18%) are left out. Cut-off read from the data, not from the text of the source: active = normalized growth mostly below about 0.91 (no sharp cut-off); inconclusive = no clear call, values can overlap the other calls; inactive = mostly above about 0.92. Some of the results follow.

Assay: chemical genetic growth profiling, strain panel (AID 1159580);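 note: tested at 20 µM; growth read once vehicle control cultures reached saturation at 30 °C; 1 = growth at the plate median or of vehicle wells; lower values mean less growth of the strain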
Conditions: growth OD

Measured: normalized growth

N#C/C(=C\c1cccc(O)c1)C(=O)O
inactive: S. cerevisiae deletion strains, locus YJR075W, strain HOC1, hits give low values 0.98 | S. cerevisiae deletion strains, locus YKL009W, strain mrt4, hits give low values 0.989 | S. cerevisiae deletion strains, locus YKL068W, hits give low values 0.998 | S. cerevisiae deletion strains, locus YKL085W, strain MDH1 (second series), hits give low values 0.951 | S. cerevisiae deletion strains, locus YKL085W, strain MDH1, hits give low values 0.951 | S. cerevisiae deletion strains, locus YKL160W, strain elf1, hits give low values 0.977 | S. cerevisiae deletion strains, locus YKL190W, strain CNB1, hits give low values 0.99 | S. cerevisiae deletion strains, locus YKR001C, strain vps1, hits give low values 1 | S. cerevisiae deletion strains, locus YKR026C, strain gcn3, hits give low values 1 | S. cerevisiae deletion strains, locus YKR091W, strain srl3, hits give low values 0.976 | S. cerevisiae deletion strains, locus YLL001W, strain dnm1, hits give low values 1.03 | S. cerevisiae deletion strains, locus YLL026W, hits give low values 0.974 | S. cerevisiae deletion strains, locus YLL041C, strain sdh2, hits give low values 0.984 | S. cerevisiae deletion strains, locus YLR027C, strain aat2, hits give low values 0.985 | S. cerevisiae deletion strains, locus YLR039C, strain RIC1, hits give low values 1.01 | S. cerevisiae deletion strains, locus YLR058C, strain SHM2, hits give low values 0.979 | S. cerevisiae deletion strains, locus YLR102C, strain apc9, hits give low values 0.988 | S. cerevisiae deletion strains, locus YLR113W, strain HOG1, hits give low values 0.971 | S. cerevisiae deletion strains, locus YLR221C, strain rsa3, hits give low values 1.02 | S. cerevisiae deletion strains, locus YLR258W, strain gsy2, hits give low values 0.977 | S. cerevisiae deletion strains, locus YLR262C, strain YPT6 (second series), hits give low values 0.974 | S. cerevisiae deletion strains, locus YLR262C, strain YPT6, hits give low values 0.957 | S. cerevisiae deletion strains, locus YLR268W, strain sec22, hits give low values 0.987 | S. cerevisiae deletion strains, locus YLR320W, strain mms22, hits give low values 1.03 | S. cerevisiae deletion strains, locus YLR330W, strain CHS5, hits give low values 0.989 | S. cerevisiae deletion strains, locus YLR342W, strain FKS1 (second series), hits give low values 1.09 | S. cerevisiae deletion strains, locus YLR342W, strain FKS1, hits give low values 0.99 | S. cerevisiae deletion strains, locus YLR357W, strain rsc2, hits give low values 0.988 | S. cerevisiae deletion strains, locus YLR370C, strain arc18, hits give low values 0.978 | S. cerevisiae deletion strains, locus YLR371W, strain rom2, hits give low values 1 | S. cerevisiae deletion strains, locus YLR384C, strain iki3, hits give low values 0.991 | S. cerevisiae deletion strains, locus YLR418C, strain cdc73, hits give low values 0.964 | S. cerevisiae deletion strains, locus YML016C, strain PPZ1, hits give low values 1 | S. cerevisiae deletion strains, locus YML032C, strain rad52, hits give low values 1.02 | S. cerevisiae deletion strains, locus YML120C, strain ndi1, hits give low values 0.992 | S. cerevisiae deletion strains, locus YML124C, strain tub3, hits give low values 1 | S. cerevisiae deletion strains, locus YMR058W, strain fet3, hits give low values 0.997 | S. cerevisiae deletion strains, locus YMR078C, strain ctf18, hits give low values 0.996 | S. cerevisiae deletion strains, locus YMR125W, strain sto1, hits give low values 0.991 | S. cerevisiae deletion strains, locus YMR129W, hits give low values 0.964 | S. cerevisiae deletion strains, locus YMR205C, strain PFK2, hits give low values 1.02 | S. cerevisiae deletion strains, locus YMR223W, strain ubp8, hits give low values 1.05 | S. cerevisiae deletion strains, locus YMR231W, strain pep5, hits give low values 0.991 | S. cerevisiae deletion strains, locus YMR263W, strain SAP30, hits give low values 0.979 | S. cerevisiae deletion strains, locus YMR307W, strain GAS1, hits give low values 1.08 | S. cerevisiae deletion strains, locus YNL067W, strain RPL9B, hits give low values 0.989 | S. cerevisiae deletion strains, locus YNL071W, strain lat1, hits give low values 0.997 | S. cerevisiae deletion strains, locus YNL128W, strain TEP1, hits give low values 0.928 | S. cerevisiae deletion strains, locus YNL153C, strain GIM3, hits give low values 0.984 | S. cerevisiae deletion strains, locus YNL183C, strain NPR1, hits give low values 0.915 | S. cerevisiae deletion strains, locus YNL209W, strain ssb2, hits give low values 1 | S. cerevisiae deletion strains, locus YNL233W, strain BNI4, hits give low values 1.01 | S. cerevisiae deletion strains, locus YNL248C, strain rpa49, hits give low values 0.963 | S. cerevisiae deletion strains, locus YNL250W, strain rad50, hits give low values 0.991 | S. cerevisiae deletion strains, locus YNL271C, strain bni1, hits give low values 1.01 | S. cerevisiae deletion strains, locus YNL298W, strain CLA4, hits give low values 1 | S. cerevisiae deletion strains, locus YNL307C, strain MCK1, hits give low values 1.03 | S. cerevisiae deletion strains, locus YNL322C, strain KRE1 (second series), hits give low values 0.952 | S. cerevisiae deletion strains, locus YNL322C, strain KRE1, hits give low values 0.979 | S. cerevisiae deletion strains, locus YNR049C, strain mso1, hits give low values 0.961 | S. cerevisiae deletion strains, locus YNR052C, strain pop2, hits give low values 0.995 | S. cerevisiae deletion strains, locus YOL006C, strain TOP1, hits give low values 0.975 | S. cerevisiae deletion strains, locus YOL012C, strain htz1 1.3 | S. cerevisiae deletion strains, locus YOL147C, strain pex11, hits give low values 0.994 | S. cerevisiae deletion strains, locus YOR001W, strain rrp6, hits give low values 1.02 | S. cerevisiae deletion strains, locus YOR061W, strain CKA2, hits give low values 0.96 | S. cerevisiae deletion strains, locus YOR069W, strain VPS5, hits give low values 0.997 | S. cerevisiae deletion strains, locus YOR070C, strain gyp1, hits give low values 0.993 | S. cerevisiae deletion strains, locus YOR080W, strain dia2, hits give low values 0.984 | S. cerevisiae deletion strains, locus YOR083W, strain WHI5, hits give low values 0.916 | S. cerevisiae deletion strains, locus YOR106W, strain vam3, hits give low values 0.924 | S. cerevisiae deletion strains, locus YOR136W, strain idh2, hits give low values 1.01 | S. cerevisiae deletion strains, locus YOR144C, strain elg1, hits give low values 0.989 | S. cerevisiae deletion strains, locus YOR184W, strain ser1, hits give low values 1.06 | S. cerevisiae deletion strains, locus YOR231W, strain MKK1, hits give low values 0.973 | S. cerevisiae deletion strains, locus YOR265W, strain rbl2, hits give low values 0.964 | S. cerevisiae deletion strains, locus YOR270C, strain vph1, hits give low values 0.997 | S. cerevisiae deletion strains, locus YOR290C, strain snf2, hits give low values 0.967 | S. cerevisiae deletion strains, locus YOR316C, strain cot1, hits give low values 0.986 | S. cerevisiae deletion strains, locus YPL051W, strain arl3, hits give low values 0.981 | S. cerevisiae deletion strains, locus YPL055C, strain LGE1, hits give low values 0.96 | S. cerevisiae deletion strains, locus YPL078C, strain atp4, hits give low values 0.991 | S. cerevisiae deletion strains, locus YPL106C, strain sse1, hits give low values 0.961 | S. cerevisiae deletion strains, locus YPL240C, strain hsp82, hits give low values 0.986 | S. cerevisiae deletion strains, locus YPL241C, strain CIN2, hits give low values 0.987 | S. cerevisiae deletion strains, locus YPL256C, strain CLN2, hits give low values 0.977 | S. cerevisiae deletion strains, locus YPR119W, strain clb2, hits give low values 0.987 | S. cerevisiae deletion strains, locus YPR141C, strain kar3, hits give low values 0.975 | S. cerevisiae deletion strains, locus YPR163C, strain tif3, hits give low values 0.998 | S. cerevisiae deletion strains, locus YPR167C, strain met16, hits give low values 0.981 | S. cerevisiae deletion strains, strain wtn01, hits give low values 0.98 | S. cerevisiae strains, strain wild type, hits give low values 1.02
